These results are taken from PubChem BioAssay (NCATS).

Records with an inconclusive call do not appear. Values without a mark were called inactive. The call rests on the fitted dose curve; in most records, active means well fitted cell-killing curve with a large enough effect; inconclusive means small, poorly fitted or top-dose-only effect; inactive means flat fitted curve, though single readings scatter.
On the % scale 0 is the no-effect control and ±100 the full control effect.

The assay in a line: Cell Viability - LYMP2-006 (AID 978). Further: nearly all actives have a fitted effect of over 60% in size. The following applies: LYMP2-006 lymphoblastoid cell viability, qHTS; series mostly up to 92.2 µM; activity change, negative = cytotoxicity: at the top concentration. From the text: NIH Chemical Genomics Center [NCGC]
NIH Molecular Libraries Screening Centers Network [MLSCN]
National Institutes of Environmental Health Sciences [NIEHS]
National Toxicology Program [NTP]
We have developed a 1536-well cell-based assay for quantitative high throughput screening (qHTS) against a number of cell lines to determine in vitro cytotoxicity of small molecules. This particular assay uses a human lymphoblastoid cell line (LYMP2-006) purchased from Coriell Institute for Medical Research.
NCGC Assay Protocol Summary:
The CellTiter-Glo luminescent cell viability assay (Promega) is a homogeneous method to measure the number of viable cells in culture. The end point readout of this assay is based on quantitation of intracellular ATP, an indicator of metabolic activity, using the luciferase reaction. Luciferase catalyzes the oxidation of beetle Luciferin to oxyluciferin and light in the presence of ATP. The luminescent signal is proportional to amount of ATP present.
Using the CellTiter-Glo luminescent cell viability assay, the amount of cellular ATP was measured in the lymphoblastoid cell line with complete culture medium following compound treatment for 24 hours. The assay was performed in opaque white Kalypsys 1536-well plates. In the screen, tetraoctylammonium bromide was used as positive control. Library compounds were measured for their ability to cause acute toxicity in the cell line, as reflected by a decrease in intracellular ATP levels, in a concentration-dependent manner. […] AC50 values were determined from concentration-response data modeled with the standard Hill equation.
qHTS protocol for CellTiter Glo lymphoblastoid cellular assay
[Step] [Parameter] [Value] [Description]
1. Reagent; 5 uL; 2500 lymphoblastoid cells/well
2. Time; 5 hr; 37 C incubation
4. Controls; 23 nL; Tetraoctylammonium bromide 6.4pM to 92 uM
5. Time; 24 hr; 37 C incubation
6. Reagent; 5 uL; CellTiter Glo reagent
7. Time; 30 min; Room Temperature
8. Detection; Luminescence; Viewlux plate reader
Keywords: cell viability, cytotoxicity, lymphoblastoid cell line, luminescence, NTPHTS, NTPHTS_NCGC, NIEHS, DSSTox, MLSMR, MLSCN, NIH Roadmap, qHTS, NCGC
(Quantitative high-throughput screening tests each substance at several concentrations.)
On to `ClC(Cl)Br`, for which the “activity change, negative = cytotoxicity” value is 3.01%.
As for `ClCC(Cl)CCl`, the figure is -7.38%; as for `CCNCC`, -3.74%.
In the case of `CC(C)Br` it was -1.14%; in that of `C=C(Cl)CCl`, 0.828%; in that of `CC(C)OC(=O)Cc1ccccc1`, 5.67%.
In the case of `Clc1ccc(C(Cl)(Cl)Cl)cc1Cl` it was -4.81%; in that of `Cl/C=C/Cl`, -12.3%.
For `N#CC(Cl)(Cl)Cl`, the “activity change, negative = cytotoxicity” value is -15.3%.
Regarding `CC(=O)CCC(C)=O`, the “activity change, negative = cytotoxicity” value was 3.78%.
In the case of `Oc1ccc(Cl)c(Cl)c1` it was -8.07%.
As for `Brc1ccc(Oc2ccc(Br)cc2Br)c(Br)c1`, the figure is 4.08%.
In the case of `ClCC(Cl)Cl` it was -7.57%.
Consider `N#CC(O)c1ccccc1` (stereo not given), for which the “activity change, negative = cytotoxicity” value is -5.12%.
Regarding `CC(C)(Cl)Cl`, the “activity change, negative = cytotoxicity” value was 8.29%.
In the case of `ClC(Br)Br` it was -5.7%; in that of `COc1ccccc1N`, 3.46%; in that of `Clc1ccc(C(Cl)(Cl)Cl)c(Cl)c1`, -9.46%.
As for `CCOP(=S)(OCC)Oc1nc(Cl)c(Cl)cc1Cl`, the figure is 8.85%.
With `CN(C)c1ccccc1`, the “activity change, negative = cytotoxicity” value is -8.79%.
As for `C=C(Cl)CSC(=S)N(CC)CC`, the figure is -13.7%; as for `O=[N+]([O-])c1cccc(CCl)c1`, -34.1%.
Consider `O=C(O)CBr`, for which the “activity change, negative = cytotoxicity” value was -14%.
In the case of `O=[N+]([O-])c1c(Cl)c(Cl)c(Cl)c(Cl)c1Cl` it was 0.725%.
Turning to `C=CCCl`, the “activity change, negative = cytotoxicity” value was -2.35%.
On to `Cc1ccc(N=C=O)cc1N=C=O`, for which the “activity change, negative = cytotoxicity” value was -13.9%.
In the case of `CC(Cl)(Cl)Cl`, the “activity change, negative = cytotoxicity” value was -9.11%.
For `CNC(=O)O/N=C/C(C)(C)S(C)=O` (stereo not given), the “activity change, negative = cytotoxicity” value was -10.4%.
As for `Brc1cccc(-c2ccccc2)c1`, the figure is -3.22%.
On to `CC(C)(C)c1ccccc1O`, for which the “activity change, negative = cytotoxicity” value was -1.97%.
As to `COC(C)(C)C`, the “activity change, negative = cytotoxicity” value was 13.5%.
As for `Clc1ccc(Cl)c(Cl)c1`, the figure is 5.44%; as for `c1ccc(OCC2CO2)cc1` (stereo not given), 0.094%; as for `O=C(O)C(Br)CBr` (stereo not given), -2.83%.
In the case of `CCOP(=S)(OCC)SCCSCC` it was -8.53%; in that of `CCCCOCC1CO1` (stereo not given), -18.7%.
As for `O=C(O)c1cccc(Cl)c1`, the “activity change, negative = cytotoxicity” value was 6.33%.
In the case of `CCOC(=O)CC(SP(=O)(OC)OC)C(=O)OCC` (stereo not given) it was -0.617%; in that of `c1ccc(P(c2ccccc2)c2ccccc2)cc1`, -28.1%; in that of `Nc1ccc(-c2ccc(N)c(Cl)c2)cc1Cl`, -19.4%.
